Screening results as filed in PubChem BioAssay.
Only some compounds are listed: those with a hit (about 4.2% of all), similar ones and a draw of the others.
NLRP3 yeast inh: blocks the NALP3 inflammasome reconstituted in yeast; Yeast reconstituted NLRP3/ASC/caspase-1, beta-gal luminescence, 24 h; inhibition, % at 10 µM; 330,000 compounds, 0.39% hits; AID 2825;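 active means inhibition of 50% or more; inactive means inhibition below 50%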
NALP1 yeast inh: blocks the NALP1 inflammasome reconstituted in yeast; S. cerevisiae NALP1/ASC/caspase-1 growth, X-gal OD620, 72 h; inhibition, % at 10 µM; 280,000 compounds, 0.61% hits; AID 2071; in the data active means inhibition mostly above about 24%, no sharp cut-off; inactive means mostly below about 32%
V-ATPase pH: alters yeast V-ATPase proton transport; S. cerevisiae, pHLuorin cytosolic pH fluorescence; response, % at 10 µM; 350,000 compounds, 0.37% hits; AID 504577; in the data active means response mostly above about 7.3%, no sharp cut-off; inactive means mostly below about 5.4%; further: actives read high
tim10-1 inh: growth inhibitors of tim10-1 mutant yeast. S. cerevisiae tim10-1 ts strain growth, BacTiter-Glo, 24 h. inhibition, % at 20 µM. 330,000 compounds, 2.2% hits. AID 463190;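 active means inhibition of at least 40%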;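 further: mutant grown at 25 °C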
tim23-1 inh: growth inhibitors of tim23-1 mutant yeast; S. cerevisiae tim23-1 growth, BacTiter-Glo luminescence, 24 h; inhibition, % at 20 µM; 330,000 compounds, 1.3% hits; AID 463212;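 active means growth inhibition of the mutant yeast at or above 50%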;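 further: temperature-sensitive mutant grown at 25 °C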
TIM10 inh: TIM10 yeast growth inhibition; AID 463195; 330,000 compounds, 1.4% hits; S. cerevisiae TIM10 strain growth, BacTiter-Glo luminescence, 24 h; inhibition, % at 10 µM;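 active means inhibition of 40% or more at the single tested concentration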;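 further: wild-type TIM10 isogenic control strain grown at permissive 25 °C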
tim10-1 confirm: tim10-1 yeast growth inhibition, confirmed | shares compounds with tim10-1 inh | S. cerevisiae tim10-1 ts strain growth, BacTiter-Glo, 24 h | inhibition, % at 20 µM | 7,400 compounds, 56% hits | AID 463213;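 active means inhibition of yeast growth at or above a set limit in either of two repeat tests at 20 µM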;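 further: tim10-1 mutant grown at permissive 25 °C to find synthetic lethal compounds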
Each line names hits and unclear results; the compound was inactive in the other large screens (follow-up assays come after a bar, where shown).

COC(=O)COC(=O)c1ccc(-n2nnnc2SC)cc1	none
Cc1ccc(CC(=O)Nc2nc3ccccc3s2)cc1	tim10-1 inh 44 | tim10-1 confirm inactive
CN(C)S(=O)(=O)N1CCN(c2cc(Cl)ccc2Cl)CC1	tim10-1 inh 43 | tim10-1 confirm inactive
COc1ccccc1N1CCN(C(=O)CCc2ccc(S(=O)(=O)NC(C)C)cc2)CC1	none
CCOC(=O)C1=C(C)N=c2s/c(=C\c3ccc(OCC(=O)O)cc3)c(=O)n2C1c1ccccc1 (centres undefined)	none
CC1CCCN(C(C(=O)Nc2ccc3c(c2)OCCO3)c2ccccc2)C1 (centres undefined)	none
COc1ccc(O)c(/C=N/NC(=O)c2ccc(CSc3nc(C)cc(C)n3)cc2)c1	none
COc1ccc(/C=C/C(=O)N2CCCc3ccccc32)cc1	tim10-1 inh 46.6 | tim10-1 confirm inactive
CCn1c(C)c(C)c2cc(C(=O)N3CCc4ccccc4C3)ccc21	tim10-1 inh 48 | tim10-1 confirm inactive
CCOC(=O)C1=C(C)C2C3C(=O)N(c4cc(C)ccc4C)C(=O)C3C1(C)C1C(=O)N(c3cc(C)ccc3C)C(=O)C21 (centres undefined)	none
CC1CCCC(n2c(=S)[nH]c3ccccc3c2=O)C1C (centres undefined)	tim10-1 inh 42 | tim10-1 confirm inactive
Cc1cccc(C(=O)N/N=C2/SCC(=O)N2Cc2ccccc2)c1	none
OCC1(Cc2ccccc2)CCN(Cc2cnc(-c3ccc(Cl)cc3)nc2)CC1	tim10-1 inh 47 | tim10-1 confirm inactive
CCCOC(=O)c1ccc(Oc2c(-c3ccc(OCC)cc3O)n[nH]c2C)cc1	tim10-1 inh 41 | tim10-1 confirm inactive
Cc1ccc(C(=O)OCC(=O)NCc2cccs2)cc1C	none
COc1c(Cl)cc(Cl)cc1C(=O)Nc1ccc(NC(C)=O)cc1	none
COc1cc2c(cc1OC)/C(=C/c1ccc(Br)cc1)C(=O)OC2	tim10-1 inh 42.6 | tim10-1 confirm inactive
COc1cc(CNCCc2ccccc2)ccc1OCC(N)=O	none
O=C(c1ccc2ncsc2c1)N1CCN(c2cccc(C(F)(F)F)c2)CC1	tim10-1 inh 57.6 (no result: NALP1 yeast inh) | tim10-1 confirm 39.5
Cc1cc2nc(/C(C#N)=C\c3ccc(-c4ccccc4C(=O)O)o3)[nH]c2cc1C	tim10-1 inh 46 | tim10-1 confirm 39
COc1ccc(CN(C)C(=O)COc2cccc(-n3cnnn3)c2)cc1OC	none (no result: NALP1 yeast inh)
Cc1cc(C)c(N=Cc2c(O)n(-c3nccs3)c(=O)c3ccccc23)c(C)c1	tim10-1 inh 41 | tim10-1 confirm 32
Cc1cc(C(=O)CSc2nnc(-c3cccs3)o2)c(C)n1-c1ccccc1	tim10-1 inh 48.3 | tim10-1 confirm 34.2
Oc1ccc(/C=C/c2ccnc3ccccc23)cc1	none
COc1ccc(C2=NS(=O)(=O)N(C)C(C(=O)NC3CCCC3)=C2)cc1	none
O=C(CN1C(=O)/C(=C/c2ccccc2Cl)SC1=S)NC1CCS(=O)(=O)C1 (centres undefined)	none
COc1ccc(C(=S)N2CCN(S(=O)(=O)c3ccccc3)CC2)cc1	tim10-1 inh 46.2 | tim10-1 confirm inactive
S=c1[nH]nc(COc2ccccc2)n1/N=C/c1cccc(Br)c1	tim10-1 inh 45 | tim10-1 confirm inactive
C[C@H](O)[C@@H]1C(=O)N2CCc3ccc(N4CCN(C)CC4)cc3[C@@H]2C[C@@H]1N(C)C(=O)c1ccco1	none (no result: NLRP3 yeast inh, NALP1 yeast inh, tim10-1 inh, tim23-1 inh, TIM10 inh)
COC(=O)C1C2C=CC3(CN(c4cccc(Cl)c4)C(=O)C13)O2 (centres undefined)	none
Cc1cccc(CN2CCc3c([nH]c4ccccc34)C2)c1	none
COc1cccc(/C=N/n2c(C3CCCCC3)n[nH]c2=S)c1O	tim10-1 inh 48 | tim10-1 confirm 33
Cc1ccc(N/C(=N/S(=O)(=O)c2cccs2)c2ccccc2)c(C)c1	tim10-1 inh 46 | tim10-1 confirm inactive
CCOC(=O)c1cnc2ccc(OCC)cc2c1NCc1ccccc1OC	tim10-1 inh 42.8 | tim10-1 confirm 34.3
CS(=O)(=O)N(Cc1ccccc1)c1ccc(C(=O)NCCSc2ccccn2)cc1	none
Cc1ccc(C2CC(c3ccc(Cl)cc3)n3nc(N)nc3N2)cc1 (centres undefined)	none
COc1ccc(C=C2NC(=O)NC2=O)cc1O	none (no result: NLRP3 yeast inh, NALP1 yeast inh, tim10-1 inh, tim23-1 inh, TIM10 inh)
Cc1cc(C)cc(N=c2c([N+](=O)[O-])nn(-c3ccc(Cl)cc3)n2O)c1	none
Nc1nc2ccc(S(=O)(=O)N3CCCCC3)cc2s1	tim10-1 inh 40 | tim10-1 confirm inactive
CN(/N=C/c1cc(Br)cc(Br)c1O)c1ccccc1	tim10-1 inh 43 | tim10-1 confirm 35
COc1cc(OC)c(C(=O)NNC(=O)CN(C)S(=O)(=O)c2ccc(Cl)cc2)cc1OC	none (no result: NALP1 yeast inh)
N/C(=N\OC(=O)c1ccc(F)cc1)c1cccc([N+](=O)[O-])c1	tim10-1 inh 48 | tim10-1 confirm 63
O=C(NC1CCCCC1)c1ccc(-c2cccc([N+](=O)[O-])c2)o1	tim10-1 inh 41 | tim10-1 confirm inactive
O=C(COC(=O)CCc1c[nH]c2ccccc12)Nc1ccc([N+](=O)[O-])cc1	none
COc1ccc2nc(C)cc(N3CCC(C(N)=O)CC3)c2c1	none
CN1CCN(C2Cc3ccccc3Sc3ccc(Cl)cc32)CC1 (centres undefined)	tim10-1 inh 52.4 (no result: NALP1 yeast inh) | tim10-1 confirm 35.5
COC(=O)c1cc(S(=O)(=O)N2CCN(c3ccccc3)CC2)c[nH]1	none
COc1ccc(-c2csc3ncnc(N4CCN(c5ccccc5O)CC4)c23)cc1	none
COc1cc2c(cc1OC)C(COc1ccc(C(C)C)cc1)NCC2 (centres undefined)	tim10-1 inh 48.1 | tim10-1 confirm inactive
CN1/C(=C\C(=O)Nc2cccnc2)c2ccccc2CC1(C)C	none
O=[N+]([O-])c1ccc(/C=C/c2ccc3cccc([N+](=O)[O-])c3n2)cc1	tim10-1 inh 45 | tim10-1 confirm inactive
Nn1c(SCC(=O)N2CCCCCC2)nnc1-c1ccco1	none (no result: NALP1 yeast inh)
COc1ccccc1CNC(=S)Nc1ccc(F)cc1	tim10-1 inh 48 | tim10-1 confirm inactive
Cc1cc(C)n(-c2nc(NCCCO)c3c4c(sc3n2)CCCC4)n1	tim10-1 inh 50 | tim10-1 confirm inactive
Clc1cccc(CN2CCc3c([nH]c4ccccc34)C2)c1	tim10-1 inh 45 | tim10-1 confirm 44
COc1ccc(OC)c2sc(N3CCN(C(=O)c4ccc5ncsc5c4)CC3)nc12	tim10-1 inh 50.3 (no result: NALP1 yeast inh) | tim10-1 confirm inactive
